Cardiac RTF inh: cardiac RTF calcium desensitization | P19429+P45379 | IANBD-labeled cardiac RTF, Ca2+ fluorescence | inhibition, % at 7.15 µM | hit rate 0.12% among 340,000 | AID 493244;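 active = inhibition above the mean inhibition of all tested compounds plus 3 SD, cut at about 17% in these data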;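 also: assay run at fixed EC70 calcium of 1.6 mM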
CRFBP-R2 agonist: agonists of human CRF-binding protein/CRF-R2 receptor complex; HEK293 CRF-R2/CRF-BP, calcium dye fluorescence (FLIPR); percent of saturating CRF peptide response; activation, % at 13.2 µM; hit rate 0.46% among 350,000;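 active = activation of at least 50%, plus an integration ratio under a set limit after plate pattern correction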;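 also: plate controls were neutral control wells without compound for no effect and CRF at EC100 for full effect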
RTF Ca sens act: increases calcium sensitivity of human cardiac regulated thin filaments; P19429+P45379; IANBD-labeled TnC RTF fluorescence at EC20 calcium; 0% EC20 calcium, 100% full calcium; activation, % at 7.2 µM; hit rate 0.24% among 340,000;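 active = activation above the mean over all tested compounds plus 3 SD, cut at about 30% in these data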;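 also: rise in fluorescence read as greater calcium sensitivity of cardiac thin filaments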
CRFBP-R2 block: blocks CRF-induced signaling of the CRF-BP/CRF-R2 complex; hit rate 0.59% among 350,000; inhibition, % at 11.8 µM; HEK293 CRF-R2/CRF-BP, CRF-induced calcium fluorescence; AID 588475;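 active = inhibition of the ligand-induced calcium signal above about 50% at the single tested concentration, limit read from the data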
Keap1 Nrf2 FP: inhibitors of human Keap1-Nrf2 protein-protein interaction | Q14145 | Keap1 Kelch-Nrf2 peptide fluorescence polarization, 1536-well | inhibition, % at 9.4 µM | hit rate 0.15% among 340,000; in the data active = inhibition above about 12%;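 also: human Keap1 Kelch domain with fluorescein labeled Nrf2 9mer peptide probe; 0% = neutral control wells and 100% = peptide positive control; higher means more block of Keap1 binding to Nrf2 peptide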
Target sequence (Q14145 whole entry, looked up, the tested form may be a part): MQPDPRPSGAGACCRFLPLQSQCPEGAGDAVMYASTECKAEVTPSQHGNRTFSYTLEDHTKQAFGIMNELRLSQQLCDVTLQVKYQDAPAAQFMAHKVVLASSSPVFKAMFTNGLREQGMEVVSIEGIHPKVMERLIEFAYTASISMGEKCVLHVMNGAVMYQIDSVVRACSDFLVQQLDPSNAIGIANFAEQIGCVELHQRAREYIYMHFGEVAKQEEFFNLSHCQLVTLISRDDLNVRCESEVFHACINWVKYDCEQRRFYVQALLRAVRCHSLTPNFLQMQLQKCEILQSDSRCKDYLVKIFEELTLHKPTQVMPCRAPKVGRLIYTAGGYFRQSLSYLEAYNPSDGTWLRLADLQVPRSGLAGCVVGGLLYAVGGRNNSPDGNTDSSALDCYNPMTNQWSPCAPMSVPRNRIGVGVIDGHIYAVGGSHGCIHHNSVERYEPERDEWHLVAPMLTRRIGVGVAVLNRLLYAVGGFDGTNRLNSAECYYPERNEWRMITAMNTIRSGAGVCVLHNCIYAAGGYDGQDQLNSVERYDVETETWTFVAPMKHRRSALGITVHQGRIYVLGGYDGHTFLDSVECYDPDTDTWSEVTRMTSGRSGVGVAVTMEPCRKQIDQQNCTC
LANA DNA inh: KSHV C-LANA DNA binding inhibition; hit rate 0.078% among 340,000; AID 504423; inhibition, % at 9 µM; MBP-C-LANA/FAM-LBS DNA binding, fluorescence polarization;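 active = highest replicate inhibition at or above 60% at 9 µM, even if other replicates fall short; inactive = all replicates below 60% inhibition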;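 also: 0% = neutral control wells and 100% = 4 µM acridine orange control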
RTF Ca inh conf: cardiac RTF calcium sensitivity inhibition, confirmation. reconstituted cardiac thin filaments, calcium sensitivity fluorescence. hit rate 8% among 360. inhibition, % at 7.15 µM. shares compounds with Cardiac RTF inh; in the data active = inhibition above about 18%
* marks the source's active call; other numbers are inactive results; . = no result shown. Only some compounds are listed: those with a hit (about 1.3% of all), similar ones and a draw of the others.

SMILES | Cardiac RTF inh | CRFBP-R2 agonist | RTF Ca sens act | CRFBP-R2 block | Keap1 Nrf2 FP | LANA DNA inh | others
CC(C)(C)N=Cc1c(O)ccc2oc3c(c12)CCCC3 | -9 | 51* | -3 | -27 | 1 | 2
NNC(=O)c1ccc(COc2ccc3c(c2)CCC3)cc1 | 17* | -3 | 2 | -17 | 4 | -1 | RTF Ca inh conf=0
Cc1cccn2c(=O)c(/C=C3\SC(=S)NC3=O)c(NCCCN3CCOCC3)nc12 | -27 | 40 | 18 | -46 | -9 | -3
CN(C(=O)COC(=O)c1c[nH]c2ccccc12)c1ccccc1 | . | 0 | . | -2 | . | .
COc1ccc(NC(=O)CN(C)C(=O)c2cc3c(cc2Cl)N2CCCCCC2=NS3(=O)=O)cc1 | 5 | 2 | -5 | -7 | 0 | -1
COCCN(CCOC)Cc1c(O)ccc2c1O/C(=C\c1ccc(C)o1)C2=O | -86 | 4 | 147* | 5 | -17 | 14
Cc1ccc2c(CC(=O)Nc3ccc(N4CCN(C)CC4)cc3C)coc2c1 | -7 | -1 | 1 | 6 | -1 | 0
N#C/C(=C/c1ccc(N2CCCCCC2)o1)c1ccc(Cl)cc1 | -42 | 21 | 36* | 0 | -5 | -1
Nc1nc(C(F)(F)F)cc(=O)[nH]1 | -1 | -2 | 1 | 9 | 0 | 65*
CC(C)(CNS(C)(=O)=O)SCc1ccc(Cl)cc1 | 17* | -2 | 2 | 7 | -3 | -1 | RTF Ca inh conf=-5
O=C(Nc1ccccc1C(=O)N1CCOCC1)c1ccco1 | -8 | -3 | -5 | 35 | 2 | 0
Cc1oc(S(=O)(=O)N2CCOCC2)cc1C(=O)Nc1ccc(F)cc1 | 3 | -2 | 6 | -11 | -2 | 0
O=C(CN1C2CCCC1CC(NC(=O)c1ccco1)C2)Nc1ccccc1C(F)(F)F (centres undefined) | 7 | -2 | -8 | 3 | -4 | -2
COc1ccc(OC)c(-n2c(SCC(=O)N3CCc4ccccc43)nc3c(c2=O)SCC3)c1 | 40* | 1 | 1 | 22 | 1 | 0 | RTF Ca inh conf=-3
CC(OC(=O)c1ccc(-c2ccc(O)cc2)cc1)C(=O)NC1CCCCC1C (centres undefined) | 12 | 0 | 3 | 60* | -3 | 3
CCN1CCCc2cc(CN(CCN3CCOCC3)C(=S)Nc3ccc(OC)c(Cl)c3)ccc21 | -10 | 0 | 0 | 7 | -3 | 1
O=C(NNC1=C(C(=O)C(F)(F)F)CCC1)c1ccccc1O | -7 | -1 | 0 | -15 | 0 | 1
COc1ccc(C2=NOC(C(=O)NCCCn3ccnc3)C2)cc1 (centres undefined) | 18* | 0 | 1 | -12 | 2 | 0 | RTF Ca inh conf=-6
CCc1ccc(N2CC(C(=O)NC3CC3)CC2=O)cc1 (centres undefined) | -8 | 1 | 0 | -6 | 2 | 0
CCOc1ccc(NS(=O)(=O)c2ccc(NC(=S)NC(=O)CC(C)C)cc2)cc1 | -1 | 19 | -5 | -55 | -5 | 10
N#Cc1c(F)cccc1N1CCN(Cc2ccc3c(c2)OCO3)CC1 | 18* | 0 | -5 | -3 | 3 | 0 | RTF Ca inh conf=-2
O=C1c2cccc3c([N+](=O)[O-])ccc(c23)C(=O)N1O | -8 | 11 | 7 | -6 | 20* | 3
O=C(O)c1cc(O)c2c(c1)[C@H]([C@H]1c3cc(C(=O)O)cc(O)c3C(=O)c3c(O[C@@H]4O[C@H](CO)[C@@H](O)[C@H](O)[C@H]4O)cccc31)c1cccc(OC3O[C@H](CO)[C@@H](O)[C@H](O)[C@H]3O)c1C2=O (some centres undefined) | 53* | -2 | -63 | -12 | -3 | 14 | RTF Ca inh conf=102*
CC1=C(C(N)=O)C(c2ccccc2)n2nc(-c3cccc(C)c3)nc2N1 (centres undefined) | -13 | 1 | 1 | -7 | -4 | -1
CC(C)CCNC(=O)c1cc(S(=O)(=O)N2CCc3ccccc32)cn1C | -2 | -3 | 3 | 3 | 5 | 1
SMILES | Cardiac RTF inh | CRFBP-R2 agonist | RTF Ca sens act | CRFBP-R2 block | Keap1 Nrf2 FP | LANA DNA inh | others
CCc1nnc(NC(=O)c2ccc(OC)cc2)s1 | -6 | 0 | -3 | -7 | 3 | 0
Cc1ccccc1NC(=O)c1sc(NC(=O)COc2ccccc2)c(C#N)c1C | 18* | 36 | -1 | 41 | -3 | 2 | RTF Ca inh conf=-3
COc1cc2c(cc1OC)C(=O)N1[C@H]3c4ccccc4OC[C@@H]3[C@H](c3ccccc3)[C@]1(C)C(=O)N2 | -9 | 0 | 8 | 15 | 0 | -1
COc1ccc(C(C(=O)NC2CCCCC2)N(C(=O)c2sc(C)nc2C)c2ccccc2)cc1 (centres undefined) | 2 | 1 | 7 | -4 | 1 | 0
O=C(c1cccc([N+](=O)[O-])c1)c1ccc2c(c1)OCCOCCOCCO2 | . | 1 | . | 58* | -2 | 0
O=C(NC1CCCC1)c1ccc2nc(-c3ccco3)c(-c3ccco3)nc2c1 | 18* | -5 | -20 | 18 | 1 | 3 | RTF Ca inh conf=-7
OCCN1CCOCCOc2ccccc2OCCOCC1 | -2 | -2 | -1 | 8 | 1 | -2
Cc1ccc(N2C(=O)CSC2c2cccs2)cc1 (centres undefined) | -24 | 0 | 0 | 11 | -1 | 0
CCCCOC(=O)C(C#N)c1nc2ccccc2nc1N1CCOCC1 (centres undefined) | -3 | -2 | -2 | 27 | -8 | 3
C[C@@H]1CN([C@H](C)CO)C(=O)c2cc(NC(=O)C3CCCCC3)ccc2O[C@@H]1CN(C)Cc1ccncc1 | -11 | 1 | 10 | 4 | -5 | -1
CCc1c(O)nc(SC2CC(=O)N(c3ccc(F)c(Cl)c3)C2=O)[nH]c1=O (centres undefined) | -4 | 0 | 3 | 4 | -3 | 0
Cc1cccc(NC(=O)c2cnn(C)c2)c1C | 17* | 0 | 5 | 5 | 1 | 0 | RTF Ca inh conf=-2
Cc1c(N2C(=O)c3ccccc3C2=O)c(=O)n(-c2ccccc2)n1C | 11 | -2 | 4 | -2 | -2 | -2
C/C(=N\Nc1cc(C)nc(-c2ccccc2O)n1)c1ccccc1 | -3 | 1 | -2 | -66 | -2 | 3
Cc1cc(C(=O)NNC(=O)C(CCC(N)=O)NS(=O)(=O)c2ccc(Cl)cc2)c(C)o1 (centres undefined) | 1 | 0 | 1 | 67* | -1 | 3
CCCCN(C)CCC(=O)Nc1ccc(F)c(F)c1 | 17* | 2 | -3 | -16 | 5 | 1 | RTF Ca inh conf=1
Cc1ccc(NS(=O)(=O)c2ccc(/C=C/C(=O)O)cc2)cc1Cl | 21* | -1 | -1 | -8 | 1 | 1 | RTF Ca inh conf=-7
CCSc1cc(N2CCCC2)nc(-c2cccc(C)c2)n1 | 18* | -1 | 3 | -10 | 2 | -2 | RTF Ca inh conf=0
COc1ccc(OC)c(/C=C2\N=C(c3ccccc3)OC2=O)c1 | -8 | 104* | 17 | -84 | -24 | 12
O=C(CN1CCN(S(=O)(=O)/C=C/c2ccccc2)CC1)Nc1ccccc1N1CCOCC1 | -8 | 0 | 4 | 11 | -6 | -9
